# Screening data: PubChem BioAssay, National Center for Advancing Translational Sciences (NCATS)
# Shown is part of a subset that was picked to be rich in hits.
# HTT-AS act: Primary qHTS for Identification of Small Molecule Activators of Huntingtin-Antisense Promoter Activity. 48,000 tested, 0.24% active. Potency, µM (top dose mostly 57.5 µM), for the others: top-dose activity change, positive = activation, actives largely listed as activators. HEK293 HTT-AS promoter firefly luciferase reporter, 24 h; response scale: percent change from vehicle, -100% = no light; further: nearly all actives have a fitted effect of over 55% in size
#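 Quantitative HTS used concentration series of up to 57.5 uM final on HEK293 luciferase reporter cells, 24 h at 37 degrees C. Readout was Dual-Glo firefly luminescence.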
# HTT prom inh: Primary qHTS for Identification of Small Molecule Inhibitors of Huntingtin Promoter Activity. Potency, µM (series often up to 57.5 µM), for inactives: at the top dose activity change, negative = inhibition, actives largely listed as inhibitors. 48,000 tested, 0.93% active. HEK293 HTT promoter firefly luciferase reporter, 24 h; further: nearly all actives have a fitted effect of over 50% in size
#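 Quantitative HTS used concentration series of up to 57.5 uM final on HEK293 luciferase reporter cells, 24 h at 37 degrees C. Readout was Dual-Glo firefly luminescence.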
# NTMT1 inhibitor: Primary qHTS for Inhibitors of N-terminal methyltransferase 1 (NTMT1): MTaseGlo Assay | N-terminal Xaa-Pro-Lys N-methyltransferase 1 (Homo sapiens), Q9BV86 | NTMT1 MTase-Glo SAH luminescence, purified enzyme | Potency, µM (doses to about 114 µM), inactives show at the top dose activity change, negative = inhibition, hits mostly inhibitors | 59,000 tested, 2.5% active;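 further: plate controls were DMSO vehicle for no effect and no enzyme for full effect; nearly all actives have a fitted effect of over 65% in size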
# Target sequence (Q9BV86 whole entry, looked up): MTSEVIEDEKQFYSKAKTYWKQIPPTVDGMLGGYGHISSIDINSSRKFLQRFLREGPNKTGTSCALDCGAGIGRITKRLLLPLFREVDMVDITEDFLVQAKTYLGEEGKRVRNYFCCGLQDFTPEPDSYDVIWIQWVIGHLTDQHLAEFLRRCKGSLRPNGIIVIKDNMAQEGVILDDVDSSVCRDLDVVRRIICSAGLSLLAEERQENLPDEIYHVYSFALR
# Starred values were filed as active, the others as inactive; ? = inconclusive; nt = no result shown; ! = a repeat was not active; [ ] = another dose, or the depositor's remark. The call rests on the fitted dose curve; in most records, active means well fitted curve in the direction sought with a large enough effect; inconclusive means small, poorly fitted or top-dose-only effect, or another doubt; inactive means no such curve, though single readings can be large; an effect the other way counts as inactive or inconclusive. Potency means the concentration at half of the fitted maximal effect.
SMILES,HTT-AS act,HTT prom inh,NTMT1 inhibitor
COc1ccc(OC)c(CCNc2ncnc3onc(-c4ccc(F)cc4)c23)c1,-40.9%,-33.9%,?
CC(=O)c1ccc(N2CCN(S(=O)(=O)c3ccc4c(c3)C(=O)OC4)CC2)cc1,nt,nt,6.7%
COc1ccccc1Nc1nc(-c2ccccc2F)nc2ccccc12,-30.7%,?,1.7%
Cc1cc(N2CCN(C)CC2)nc2ccc(NC(=O)Nc3ccccc3)cc12,?,61.8%,-11.5%
O=C(Nc1ccc2oc(-c3ccc4ccccc4c3)nc2c1)c1ccccc1F,?,-4.9%,-7.0%
O=C(NCCc1ccc(OCC(F)(F)F)c(OCC(F)(F)F)c1)c1cc2sccc2n1Cc1ccccc1,nt,nt,8.5%
CN(CC(=O)Nc1cccc(N2CCOCC2)c1)Cc1c(O)ccc2ccccc12,nt,nt,-12.4%
CCOC(=O)C1CCN(c2ccc(NCc3ccc(-c4ccc(C#N)cc4)o3)cc2)CC1,nt,nt,-5.5%[57.5 µM]
O=C1CCCC2=C1C(c1[nH]ncc1Cl)N=C(Nc1ccn[nH]1)N2 (stereo not given),nt,nt,10.1%
CCOc1ccc(NC(=O)c2ccc3c(=O)n4c(nc3c2)CCCCC4)cc1,-10.6%,-10.4%,3.3%
CN1CCC(Nc2ncc3ncnc(Nc4ccc(F)c(Cl)c4)c3n2)CC1,-10.8%,-16.1%,44.7µM*
O=S(=O)(Nc1ccc(C2CCNCC2)cc1)c1ccc(NCc2cccc(Cl)c2O)cc1,nt,nt,22.4µM*
C[C@H]1Oc2cc(cnc2N)-c2c(nn(C)c2C#N)CN(C)C(=O)c2ccc(F)cc21,nt,nt,4.5%
Cc1ccc(-c2ncn(-c3ccc(Nc4nccc(-c5cccc(N6CCOCC6)c5)n4)cc3)n2)cn1,1.22µM*,68.5%,-8.4%
COc1ccc(Nc2ncnc3c2cnn3C)c(OC)c1,4.1%,-3.3%,13.7%
Cc1cc(=O)oc2c(C=O)c(O)ccc12,nt,nt,9.2%[57.5 µM]
CC1CCN(Cc2c(O)ccc3c(=O)c(Oc4ccccc4Cl)c(C(F)(F)F)oc23)CC1,-8.2%,-22.0%,-3.1%
Oc1ccc(/C=C/c2cc(O)cc(O)c2)cc1,?,7.0%,44.7µM*!
COc1cc(-c2cc3n(C)c(C)c(CCC(=O)NC4CCCCC4)c(=O)n3n2)cc(OC)c1OC,-11.6%,-1.0%,-9.5%
O=C(Nc1ccc(-c2nc3ccccc3[nH]2)cc1)c1ccc2cc[nH]c2c1,nt,nt,-15.6%
O=C(COc1ccccc1)Nc1sc2c(c1C(=O)Nc1ccccc1Cl)CCCCC2,-11.6%,-19.2%[11.5 µM],17.9%
O=C(Nc1cccc(Nc2ncc(Br)c(NCCc3cnc[nH]3)n2)c1)N1CCCC1,-25.7%,?,?
CC(C)c1ccc(NC(=O)c2ccc(F)c(S(=O)(=O)N3CCc4ccccc4C3)c2)cc1,-25.5%,11.2µM*,5.1%
CCCCN(C)C(=O)Cn1nc(-c2cccc(C)c2)ccc1=O,nt,nt,3.5%
COc1cc(O)c(C(CC(=O)N2CC(C)CC(C)C2)c2ccc3c(c2)OCCO3)c(OC)c1 (stereo not given),nt,nt,42.8%
SMILES,HTT-AS act,HTT prom inh,NTMT1 inhibitor
O=C(OCC#CCSc1nnc(-c2ccc3ccccc3c2)o1)c1ccsc1,nt,nt,13.4%
COc1cc2nc(N3CCCCC3)nc(NC3CCN(Cc4ccccc4)CC3)c2cc1OC,nt,nt,44.7µM*
Cc1ccc(S(=O)(=O)Nc2cnccc2C(=O)Nc2nc(-c3ccc(Oc4ccccc4)cc3)cs2)cc1,nt,nt,44.7µM*
CC1=C2C(=O)C=C(CO)[C@@H]2[C@H]2OC(=O)[C@H](C)[C@@H]2[C@@H](O)C1,nt,nt,3.7%[57.5 µM]
Cc1ccc(-c2ccc(=O)n(CC(=O)N(C)C(C)c3ccco3)n2)cc1 (stereo not given),nt,nt,-28.2%
COc1cc(/C=C/C(=O)O[C@H]2[C@H](OC(=O)/C=C/c3cc(OC)c(O)c(OC)c3)O[C@H](CO[C@@H]3O[C@H](CO)[C@@H](O)[C@H](O)[C@H]3O)[C@@H](O)[C@@H]2O)ccc1O,nt,nt,2.6%[12.6 µM]
Cc1cccc(N2CCN(C(=O)C3CCCN(S(=O)(=O)c4ccc5c(c4)oc(=O)n5C)C3)CC2)c1C (stereo not given),-45.3%,5.01µM*,-1.9%
Nc1c(C(=O)c2ccccc2)sc(Nc2ccc(Cl)c(Cl)c2)c1C(=O)Nc1ccccc1,-42.8%,28.2µM*,-18.5%
CCCCC(C)(C)[C@H](O)C=C[C@H]1[C@H](O)CC(=O)[C@H]1CC=CCCCC(=O)O,-8.3%,-7.7%,50.1µM*
Cc1nnc(-c2ccccc2)n1CCCn1ccnc1,nt,nt,10.0%
CCCCCCCCCCCCCC[N+](C)(C)Cc1ccccc1,-39.8%,?,50.1µM*
Cn1cc(Cl)c(C2N=C(Nc3nc4ccccc4o3)NC3=C2C(=O)CCC3)n1 (stereo not given),nt,nt,1.9%
Cc1cccc(N2CCN(c3ccc(C(=O)O)cc3NC(=O)c3cccc(Cl)c3)CC2C)c1 (stereo not given),-11.8%,-4.5%,79.4µM*
COc1ccc(-c2cc(C(C)=O)c(C)n2CCC(=O)Nc2cc(C)ccc2OC)cc1,-21.8%,-24.4%,-3.7%
Cc1noc(C)c1-c1ccc(Nc2nc(-c3ccncc3)nc3ccccc23)cc1F,nt,nt,2.1%
CCCCCN1CCC(C(=O)Nc2ccc([S+](=O)([O-])Nc3nccs3)cc2)CC1,nt,nt,4.4%[57.5 µM]
N[C@@H]1CN(c2c(F)cc3c(=O)c(C(=O)O)cn([C@@H]4C[C@@H]4F)c3c2Cl)CC12CC2,nt,nt,15.2%
O=C(Nc1ccccc1F)c1ccc2c(Cl)c3c(nc2c1)CCC3,-68.5%,12.6µM*,25.1µM*
COc1cc2ncnc(Nc3cccc(Br)c3)c2cc1OC,-33.5%,-20.8%,15.8µM*
Cc1ccccc1-c1noc(-c2nnn(-c3ccccc3C)c2N)n1,0.708µM*,78.5%,25.5%
Nc1c(-c2ccncc2)cc[nH]c1=O,nt,nt,79.4µM*
Cc1ccc(NC(=O)C(C)C)cc1C1CCN(Cc2ccc(Oc3ccc(F)c(F)c3)cc2)CC1,nt,nt,1.6%[57.5 µM]
O=C(Nc1ccc(Oc2ccccc2)cc1)c1ccc(F)c(S(=O)(=O)N2CCN(c3ccccc3F)CC2)c1,-44.4%,2µM*,4.0%
O=C(Nc1ncc(Cc2ccc(C(F)(F)F)cc2)s1)c1ccco1,nt,nt,6.5%[57.5 µM]
CCOC(=O)C1CCN(C(=O)C2(NC(=O)Nc3ccccc3Cl)CC2)CC1,nt,nt,-0.4%
